Source: PubChem
Vaccinia mCherry – inhibitors of vaccinia virus infection (mCherry reporter signal) | Potency, µM (series often up to 36.5 µM), for inactives: top-dose activity change, negative = inhibition, actives largely listed as inhibitors | Vaccinia virus mCherry reporter infection, fluorescence | actives 0.63% (n = 310,000); calls by dose curve; tested in A549 cells; further: potency means the concentration at half of the fitted maximal effect; on the % scale 0 is the no-effect control and ±100 the full control effect; nearly all actives have a fitted effect of over 35% in size
LASV entry inh – Lassa virus entry inhibition | Lassa virus pseudotype entry inhibition, cell reporter | Potency, µM (highest dose often 37.9 µM), inactives show at the highest dose activity change, negative = inhibition, most hits filed as inhibitors | actives 1.2% (n = 300,000) | AID 540256; calls by dose curve; tested in HEK293 cells; further: potency means the concentration at half of the fitted maximal effect; on the % scale 0 is the no-effect control and ±100 the full control effect; nearly all actives have a fitted effect of over 50% in size
Cycloheximide cs – counter-screen for Shiga toxin inhibitors: cycloheximide protein synthesis inhibition. cell reporter, cycloheximide protein synthesis inhibition counterscreen. max response, %. actives 12% (n = 300,000); in the data active means max response mostly above about 13%, no sharp cut-off; inactive means mostly below about 14%; further: read at 38.3 µM for the half of the compounds with a filed dose; 0% is about no effect
Marburg entry inh – blocks Marburg virus binding to or entry into cells; Marburg virus pseudotyped entry inhibition, cell reporter; Potency, µM (series often up to 37.8 µM), without a hit: at the top dose activity change, negative = inhibition, actives largely listed as inhibitors; actives 1.8% (n = 300,000); AID 540276; calls by dose curve; tested in HEK293 cells; further: potency means the concentration at half of the fitted maximal effect; on the % scale 0 is the no-effect control and ±100 the full control effect
Shiga toxin inh – blocks Shiga toxin action in Vero cells. Vero cells, Shiga toxin protein synthesis inhibition reporter. inhibition, % at 38.7 µM. actives 9.2% (n = 290,000); in the data active means inhibition mostly above about 28%, no sharp cut-off; inactive means mostly below about 43%; further: 0% is about no effect
VACV Venus inh – inhibitors of vaccinia virus (Venus reporter); Potency, µM (titrated, usually from 36.5 µM), for the others: top-dose activity change, negative = inhibition, actives largely listed as inhibitors; Vaccinia virus Venus reporter expression, fluorescence; actives 0.46% (n = 330,000); AID 720580; calls by dose curve; tested in A549 cells; further: potency means the concentration at half of the fitted maximal effect; on the % scale 0 is the no-effect control and ±100 the full control effect; nearly all actives have a fitted effect of over 30% in size
* = called active by the depositor; i = inactive; u = inconclusive; x = no result shown; + = active, no number; [ ] = another dose, or the depositor's remark. This is one part of a sample in which hits are shown more often than they occur.

SMILES	Vaccinia mCherry	LASV entry inh	Cycloheximide cs	Marburg entry inh	Shiga toxin inh	VACV Venus inh
Cc1ccccc1C(=O)Nc1ccc2c(c1)CCCN2C(=O)c1cccs1	-18%	0.89µM*	10	x	11	15%
COc1ccccc1NC(=O)c1ccc2oc(=O)c(S(=O)(=O)c3ccccc3)cc2c1	-8%	u	x	6%[46.1 µM]	x	4%
COCCCNC(=O)Cn1c(=O)n(-c2ccc(C)c(C)c2)c(=O)c2c3c(sc21)CCCCC3	-16%	-12%[46.1 µM]	x	23%[46.1 µM]	x	0%
CCOC(=O)c1nc2ccccc2nc1C	i	11%	-2	-2%	-1	-6%
O=C(N/N=C/c1cccnc1)c1cccc(F)c1	i	10%	20*	-1%	23*	-3%
COc1ccccc1N1CCN(C(=O)CNC(=O)c2ccc(Cl)cc2Cl)CC1	-10%	-24%	2	-18%[46.1 µM]	-6	-4%
CC(C)c1nnc(NC(=O)C2CCCO2)s1 (centres undefined)	i	x	13	x	1	-5%
O=[N+]([O-])c1ccc(NNC(=S)Nc2ccccc2)cc1	u	-1%	37*	u	97*	u
Cc1n[nH]c(C)c1S(=O)(=O)N(CC(=O)NCc1ccccc1Cl)c1ccc(C(C)C)cc1	i	u	x	u	x	-22%
CC1CCc2nc3ccccc3c(C(=O)OCC(=O)NC3CCS(=O)(=O)C3)c2C1 (centres undefined)	-17%	-9%	6	-10%[46.1 µM]	-13	-9%
CC1CCCC(C)N1C(=O)c1ccc(S(=O)(=O)NCc2ccco2)cc1 (centres undefined)	-13%	20%	27*	8%[46.1 µM]	46*	0%
Cc1ccc(NC(=O)c2ccc(Cl)cc2Cl)c(C(=O)c2ccccc2)c1	i	-20%[46.1 µM]	x	x	x	-9%
O=C1N=C(N2C=CC(=C3C=CNC=C3)C=C2)/C(=C/N=NC(=O)c2ccccc2O)S1	x	x	26*	x	54*	x
Cc1ccc(O)c(NC(=S)NC(=O)C(C)C)c1	-29%	4%	16*	2%	52*	-8%
COc1ccc(CC(=O)NNS(=O)(=O)c2ccccc2[N+](=O)[O-])cc1	-3%	2%	-2	1%	-6	-9%
Cc1ccc(-c2ccc(CCC(=O)O)n2-c2cccc(C)c2C)cc1	-5%	u	x	6%[46.1 µM]	x	-10%
COc1cccc(OC)c1C(=O)Nc1sc2c(c1C#N)CCC2	-12%	u	1	-5%	10	-8%
CCOC(=O)c1scc(-c2ccccc2)c1S(=O)(=O)Nc1ccc(N(C)C)cc1	-13%	-16%[46.1 µM]	x	x	x	-8%
CN(C)/C=C/C(=O)c1ccccc1	x	x	41*	x	63*	x
CCc1ccc(S(=O)(=O)c2cn(C)c3cc(N4CCOCC4)c(F)cc3c2=O)cc1	6%	-19%[46.1 µM]	x	x	x	-6%
O=C(O)c1ccc(/C=N\Nc2ccccn2)cc1	-18%	1%	x	-22%	x	-7%
O=C(Nc1sc2c(c1C(=O)O)CCCCC2)c1ccco1	x	u	33*	u	83	x
COc1ccc(-c2csc(Nc3ccccc3)[n+]2CC(O)c2ccc([N+](=O)[O-])cc2)cc1 (centres undefined)	x	x	18*	x	32	x
COc1ccccc1N(Cc1ccccc1)S(=O)(=O)c1cccc(C(=O)Nc2cc(C)ccn2)c1	i	u	43*	u	58*	-22%
COc1ccc(-c2nc(Cn3c(SCc4ccc(C)cc4)nc4ccncc43)c(C)o2)cc1OC	-19%	x	48*	x	101*	u
SMILES	Vaccinia mCherry	LASV entry inh	Cycloheximide cs	Marburg entry inh	Shiga toxin inh	VACV Venus inh
COC(=O)c1cc2oc(C)cc2n1Cc1ccc(C)cc1	i	-24%[46.1 µM]	x	x	x	-4%
COc1cc(/C=N/N=C2/NC(=O)C(c3ccccc3)S2)ccc1O (centres undefined)	-19%	4.5µM*	6	15%	-2	-17%
CCOc1cccc(OCCCCn2cnc3ccccc3c2=O)c1	i	21%	4	17%	28	9%
Cc1cc(/C=C/c2ccccc2)nc2ccccc12	-9%	x	x	x	x	u
CCC(C)C1NC(=O)C(Cc2ccc(O)cc2)NC(=O)C(N)CSSCC(C(=O)N2CCCC2C(=O)NC(CC(C)C)C(=O)NCC(N)=O)NC(=O)C(CC(N)=O)NC(=O)C(CCC(N)=O)NC1=O (centres undefined)	x	x	-7	x	-3	x
COc1ccccc1C(=O)N1CCCC(c2nc(SCCN3CCOCC3)ncc2C)C1 (centres undefined)	-11%	x	x	x	x	0%
FC(F)(F)c1ccccc1-c1nc(N2CCNCC2)c2ccccc2n1	-13%	x	x	x	x	-8%
CN(CCC#N)C(=O)c1cc2c(s1)-c1ccccc1SC2	u	14%	52*	u	81*	-29%
